From PubChem
HTT aggregate = inhibitors of mutant huntingtin aggregate formation in PC12 cells. PC12 HttQ103-GFP aggregates, Acumen cytometry, 40 h. Potency, µM (top dose mostly 46.1 µM), usual class: inhibitors. 220,000 tested, 1.1% active. AID 1688; further: nearly all actives have a fitted effect of over 60% in size
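PC12 cells with ecdysone-inducible HTT exon1 Q103-GFP, induced by 100 nM tebufenozide, given compounds in a concentration series. GFP aggregates (1–25 um, 6 SD above background) counted in lysates by laser-scanning cytometry, 488 nm excitation.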
HTT cytoprotect = Huntington cell model cytoprotection by ATP luminescence. PC12 HTT-Q103 induced, cytoprotection, ATP luminescence, 40 h. Potency, µM (series often up to 56.4 µM), most hits filed as activators. 230,000 tested, 0.14% active. AID 1471; further: nearly all actives have a fitted effect of over 45% in size
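PC12 cells with ecdysone-inducible HTT exon 1 Q103-GFP, induced with 100 nM tebufenozide and co-treated with library compounds in a dose series (1536-well, 1500 cells/well). Cytoprotection read as ATP content by ATPlite luminescence.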
HPGD block = inhibitors of human 15-hydroxyprostaglandin dehydrogenase (HPGD) | P15428 | purified HPGD, NADH fluorescence kinetic, PGE2 substrate | Potency, µM, usual class: inhibitors | 150,000 tested, 4.3% active | AID 894; active means well fitted inhibition curve with a large enough effect, not every such curve was filed as active; inconclusive means small, poorly fitted or top-dose-only effect, or another doubt; inactive means no such curve, though single readings can be large or run the other way
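NADH formation kinetics: reaction with 30 uM PGE2 and 1 mM NAD+ (final), 20 nM enzyme, Tris-HCl pH 8 with Tween 20, after 15 min compound preincubation at room temperature. Fluorescence change, last versus first of five reads.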
ALDH1A1 inh = blocks purified human ALDH1A1 activity; AID 1030; Purified ALDH1A1, NADH fluorescence, propionaldehyde substrate; 220,000 tested, 7.3% active; Potency, µM (series often up to 75.3 µM), most hits filed as inhibitors; P00352; active means well fitted inhibition curve with a large enough effect, not every such curve was filed as active; inconclusive means small, poorly fitted or top-dose-only effect, or another doubt; inactive means no such curve, though single readings can be large or run the other way
JMJD2E inh = JMJD2E (human) inhibition; B2RXH2; JMJD2E catalytic domain, FDH-coupled NADH fluorescence (FDH is formaldehyde dehydrogenase); Potency, µM (titrated, usually from 57.1 µM), most hits filed as inhibitors; 230,000 tested, 1.6% active; active means well fitted inhibition curve with a large enough effect, not every such curve was filed as active; inconclusive means small, poorly fitted or top-dose-only effect, or another doubt; inactive means no such curve, though single readings can be large or run the other way; further: nearly all actives have a fitted effect of over 50% in size
Target sequence (B2RXH2 1-337 limits assumed): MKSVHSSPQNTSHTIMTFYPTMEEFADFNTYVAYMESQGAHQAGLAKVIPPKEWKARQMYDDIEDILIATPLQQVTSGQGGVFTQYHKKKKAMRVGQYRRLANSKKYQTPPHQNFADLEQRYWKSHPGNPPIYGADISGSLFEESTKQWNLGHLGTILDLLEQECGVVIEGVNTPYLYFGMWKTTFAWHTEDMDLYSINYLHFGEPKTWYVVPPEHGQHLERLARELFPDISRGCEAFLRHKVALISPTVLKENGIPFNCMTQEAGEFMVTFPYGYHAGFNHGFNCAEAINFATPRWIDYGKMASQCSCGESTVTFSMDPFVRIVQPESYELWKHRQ
CBFb-RUNX1 inh = inhibitors of human CBF-beta and RUNX1 interaction; AlphaScreen CBFb-His/RUNX1-biotin binding, biochemical; Potency, µM (titrated, usually from 59.8 µM), most hits filed as inhibitors; 230,000 tested, under 10 active; AID 1477
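Bead-based AlphaScreen assay; binding partners His-tagged CBF-beta and biotinylated RUNX1 at 30 nM each. Compound exposure 15 min after a 20-min protein preincubation; bead step 90 min; all steps at room temperature.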
Each line names hits and unclear results; the compound was inactive in the other large screens. Shown are actives, neighbours in structure and some others; about 9.8% of the full set was active somewhere. Unless noted, the call rests on the fitted dose curve; in most records, active means well fitted curve in the direction sought with a large enough effect; inconclusive means small, poorly fitted or top-dose-only effect, or another doubt; inactive means no such curve, though single readings can be large; an effect the other way counts as inactive or inconclusive.

C/C(=N\NC(=S)NCCc1ccccc1)c1cccs1	ALDH1A1 inh inconclusive
CC(C)Nc1nc(Cl)nc(N(C#N)CN2C(=O)c3ccccc3S2(=O)=O)n1	ALDH1A1 inh 22µM (no result: HPGD block)
CC(=O)c1ccc(NC(=O)c2c(C)nn(-c3ccccc3)c2Cl)cc1	ALDH1A1 inh inconclusive, CBFb-RUNX1 inh inconclusive (no result: HPGD block)
O=C(CCNc1cccc(Cl)c1)c1cccs1	ALDH1A1 inh 1.26µM
CC1CCCN(C(=O)CSc2nnc(-c3c[nH]c4ccccc34)o2)C1 (stereo unspecified)	HPGD block 16µM, ALDH1A1 inh 14µM
CCc1nc2n(n1)C(O)c1cc([N+](=O)[O-])ccc1S2 (stereo unspecified)	none (no result: HPGD block, ALDH1A1 inh)
COc1ccc(Cl)cc1-n1c(C)cc(C=O)c1C	HPGD block 14.1µM, ALDH1A1 inh 12.6µM
CN(C)C(=O)c1cc2cc([N+](=O)[O-])ccc2s1	none
CCCCCCCC#Cc1ccccc1C(NC(=O)OC)C(C(=O)OC)C(=O)OC (stereo unspecified)	HTT cytoprotect inconclusive (no result: HTT aggregate, HPGD block, JMJD2E inh)
CCCC[C@@H]1C[C@H]1C(NC(=O)Cc1ccccc1)c1ccc(Cl)cc1 (stereo partly specified)	none (no result: HTT aggregate)
